KLK7 zymogen act = proKLK7 zymogen activators, primary screen, biochemical, fluorescence intensity; Kallikrein-7 (Homo sapiens), P49862; purified proKLK7, EDANS-DABCYL substrate fluorescence; 100% is mature enzyme control, 0% vehicle; activation, % at 7 µM; hit rate 0.9% among 370,000; AID 652039, 2013;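 active means activation above the mean of all tested compounds plus 3 SD, computed per campaign excluding outliers beyond control limits, cut at about 13% in these data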
Target sequence (P49862 whole entry, looked up): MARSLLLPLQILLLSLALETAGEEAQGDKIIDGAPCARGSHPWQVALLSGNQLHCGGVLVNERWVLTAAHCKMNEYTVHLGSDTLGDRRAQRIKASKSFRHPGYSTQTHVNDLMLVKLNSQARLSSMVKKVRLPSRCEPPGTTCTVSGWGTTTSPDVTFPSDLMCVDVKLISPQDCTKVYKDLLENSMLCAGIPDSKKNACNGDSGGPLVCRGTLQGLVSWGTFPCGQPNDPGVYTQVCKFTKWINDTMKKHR
HGIII-sPLA2 inh = human group III sPLA2 inhibitors, primary screen, biochemical, QFRET, BODIPY PC-A2 liposome substrate; QFRET BODIPY PC-A2 liposome hydrolysis, fluorescence; inhibition, % at 12.2 µM; hit rate 0.56% among 370,000; AID 743126, 2013;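 active means inhibition above mean plus 3 SD of compounds lying within the high and low control bounds, cut at about 19% in these data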;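 further: 0% = median of test compound wells and 100% = no enzyme DMSO wells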
Target sequence (Q9NZ20 whole entry, looked up): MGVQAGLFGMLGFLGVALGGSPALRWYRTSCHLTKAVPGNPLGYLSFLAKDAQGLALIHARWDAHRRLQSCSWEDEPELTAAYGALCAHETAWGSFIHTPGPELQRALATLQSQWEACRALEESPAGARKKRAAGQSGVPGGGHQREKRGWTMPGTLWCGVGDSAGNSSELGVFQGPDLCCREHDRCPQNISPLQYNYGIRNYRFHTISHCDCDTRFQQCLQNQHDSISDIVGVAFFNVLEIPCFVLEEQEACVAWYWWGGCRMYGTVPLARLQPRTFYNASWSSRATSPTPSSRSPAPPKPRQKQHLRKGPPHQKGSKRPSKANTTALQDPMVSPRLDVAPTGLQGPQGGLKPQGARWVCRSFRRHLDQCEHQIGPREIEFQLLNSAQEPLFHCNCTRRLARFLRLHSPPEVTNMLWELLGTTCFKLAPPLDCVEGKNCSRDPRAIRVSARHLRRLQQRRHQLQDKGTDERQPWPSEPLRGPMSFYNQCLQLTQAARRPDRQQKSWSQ
ADAM17 inh = ADAM17 inhibitors, primary screen, biochemical, QFRET | hit rate 0.83% among 370,000 | recombinant ADAM17, EDANS/DABCYL FRET peptide cleavage | inhibition, % at 6.95 µM | Disintegrin and metalloproteinase domain-containing protein 17 (Homo sapiens), P78536 | AID 720648, 2013;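 active means inhibition above the mean of compounds lying between control limits plus 3 SD, set per campaign, cut at about 8.5% in these data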;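 further: 0% = DMSO-only wells as the low control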
PLC-gamma1 inh = PLC-gamma1 enzyme inhibitors, primary screen, biochemical, fluorescence, purified enzyme; 1-phosphatidylinositol 4,5-bisphosphate phosphodiesterase gamma-1 (Homo sapiens), P19174; fluorogenic substrate; inhibition, % at 12.2 µM; hit rate 0.84% among 370,000; AID 720700, 2013; in the data active means inhibition above about 9.5%
PLCb3 inh = human PLC-beta3 inhibitors, primary screen, biochemical, fluorescence | AID 720704, 2013 | inhibition, % at 12.2 µM | Purified PLC-beta3, fluorogenic substrate | hit rate 0.18% among 370,000 | 1-phosphatidylinositol 4,5-bisphosphate phosphodiesterase beta-3 (Homo sapiens), Q01970; in the data active means inhibition above about 11%;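 further: 0% = median of compound wells on plate and 100% = full blocker control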
ADAM10 inh = human ADAM10 inhibitors, primary screen, biochemical, QFRET, HTS; recombinant ADAM10, EDANS/DABCYL FRET peptide cleavage, 3 h; inhibition, % at 7 µM; hit rate 0.62% among 370,000; AID 720582, 2013;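 active means inhibition above a per-campaign cutoff equal to the mean of compounds falling between control-based bounds plus 3 SD, cut at about 20% in these data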;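 further: 0% = DMSO wells while the 100% control is not disclosed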
proKLK7 act conf = proKLK7 zymogen activators, confirmation, biochemical, fluorescence intensity, triplicate | shares compounds with KLK7 zymogen act | purified proKLK7, EDANS-DABCYL substrate fluorescence; scaled: vehicle 0, mature enzyme 100 | activation, % at 7 µM | hit rate 68% among 3,200 | AID 686949, 2013;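 active means activation, as change over the incubation, above the mean of all tested compounds plus 3 SD, cut at about 13% in these data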
EDANS-DABCYL int = EDANS-DABCYL substrate optical interference, artefact control for kallikrein-7 zymogen activator project, biochemical, fluorescence intensity, high throughput; activation, % at 7 µM; hit rate 80% among 3,200; shares compounds with KLK7 zymogen act; AID 686952, 2013; no enzyme, 4 h; solvent 0%, active enzyme control 100%;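 active means activation above the all-compound mean plus 3 SD, ignoring values outside control-based bounds, cut at about 4.8% in these data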;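 further: value is the 4 h activation minus the activation read at time zero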
K7 EDANS ctr = EDANS fluorescence interference in dose response, no enzyme; EC50, µM; EDANS-DABCYL peptide fluorescence interference; shares compounds with KLK7 zymogen act; hit rate 20% among 250;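 active means compounds that raise the fluorescence signal in this interference counterscreen, with EC50 at or below 10 µM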;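 further: intact quenched peptide substrate alone read at 355 nm excitation and 520 nm emission; signal is fluorescence gain from T0 to T4 after four hours at room temperature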
Starred values were filed as active, the others as inactive; i = inactive; . = no result given. This is a sample that favours compounds with a hit; in the whole collection about 3.4% have one here.

SMILES | KLK7 zymogen act | HGIII-sPLA2 inh | ADAM17 inh | PLC-gamma1 inh | PLCb3 inh | ADAM10 inh | proKLK7 act conf | EDANS-DABCYL int | others
CNc1cncc(-c2cccnc2)n1 | 67.2* | -5.1 | i | i | i | i | 75.8* | 78.6*
FC(F)(F)c1ccccc1C1=CC(c2ccccc2)n2ncnc2N1 (stereo not given) | 25.5* | -3.3 | -105.6 | i | i | -376.2 | 26.8* | 26.1*
O=C(NNC(=O)c1cc(-c2ccco2)nc2ccccc12)c1ccccc1 | 140.8* | 3.8 | -464.9 | i | i | i | 50.6* | 69.9*
O=C(NNC(=S)NC(=O)c1ccc(Br)cc1)c1cccc([N+](=O)[O-])c1 | -0.2 | 12.6 | 7.4 | -0.1 | 1.9 | 15.9 | . | .
c1ccc2c(c1)NC1(CCCCCC1)n1c-2nc2ccccc21 | 51.7* | 4.7 | i | i | i | i | 2.5 | 3.4
CC(=O)N1CCCN(C(=O)CCn2nnc3ccccc32)CC1 | -0.7 | 4.9 | 0.2 | -2.8 | 0.1 | -8.2 | . | .
CCCCCCOC(=O)CCn1[nH]c(=O)c2ccccc2c1=O | -0.1 | -0.9 | -7.5 | -31.3 | -41.3 | -10.2 | . | .
C=CCN(C(=O)[C@@H](C)[C@@H](O)c1ccc2ccccc2c1)c1ccccc1 | -0.6 | -6.8 | -2.5 | -2.7 | -3.1 | 1.4 | . | .
CC(C)(C)c1ccc(-c2nnc(SCc3cccc4ccccc34)n2Cc2ccco2)cc1 | -0.4 | -1.5 | 4.7 | 3.5 | 3.2 | 14.2 | . | .
COc1ccccc1N1CCN(C(c2cccs2)C(C)NC(=O)c2ccncc2)CC1 (stereo not given) | 295.8* | -0.2 | -0.4 | 3.9 | 0.7 | 10.3 | -0.4 | 0.9
COCCN(CCOC)c1cc(C)c(C#N)c2nc3ccccc3n12 | 38.8* | 9.5 | -161.8 | i | i | -453.2 | 61.0* | 49.9* | K7 EDANS ctr=i
COc1ccc(Oc2c(-c3ccc(O)cc3O)n[nH]c2C)cc1 | 0.0 | -41.8 | 3.6 | 0.2 | -4.7 | 2.5 | . | .
CN1CCC[C@H]1CCNc1ccc2c(=O)c3ccccc3n(C)c2c1 | 48.9* | -8.0 | i | i | i | i | 84.0* | 80.0*
Cc1ccc(-c2cc(C(=O)NN=Cc3ccc(F)cc3)[nH]n2)cc1C | -1.1 | 9.2 | 0.1 | 2.2 | 0.1 | -2.4 | . | .
O=C(OC12CCCN(C1)/C(=C/c1ccc(Cl)cc1)C2)c1ccco1 (stereo not given) | 0.2 | 7.9 | 3.5 | -1.4 | -0.9 | -7.8 | . | .
NC(=O)c1cccc2cc3ccccc3cc12 | 53.5* | -1.3 | -446.8 | i | i | i | 65.1* | 71.8*
CCCOc1ccc2c(=O)c(N3C(=O)c4ccccc4C3=O)c(C)oc2c1 | -0.9 | -0.1 | -14.7 | -31.8 | -45.9 | -48.4 | . | .
COc1ccc(N(CC(=O)NCCc2ccccc2)C(=O)c2csnn2)cc1 | 0.0 | 5.6 | 0.4 | 3.1 | -2.7 | 0.3 | . | .
COCCNc1oc(/C=C/c2ccccc2)nc1C#N | 106.2* | 14.8 | i | i | i | i | 70.6* | 75.8*
COc1ccc(/C=C/C(=O)NC2=NCCS2)cc1OC | 15.1* | -4.1 | -53.3 | -281.3 | -367.3 | -180.2 | 48.1* | 46.8*
Cc1ccc(-c2nc(C3CCCN(S(=O)(=O)c4cccs4)C3)no2)cc1 (stereo not given) | 0.2 | 11.6 | -2.5 | 0.9 | -4.1 | 2.0 | . | .
CCN(CC)C(=O)c1cc2c(=O)n3cccc(C)c3nc2n1C | 22.4* | 2.6 | -197.4 | i | i | i | 15.0* | 20.8*
Cc1cc(NCc2ccco2)nc2cc(O)ccc12 | 19.1* | -3.4 | i | i | i | i | 71.7* | 65.9*
COC(=O)[C@]12CCCCC=C1N(Cc1ccc(OC)cc1)C(=O)[C@@H]2CC(=O)NCc1cccc(C(F)(F)F)c1 | 0.1 | -22.6 | 5.3 | 1.2 | -2.7 | 10.6 | . | .
O=C(Nc1ccc2nc3ccccc3nc2c1)c1ccccc1 | 35.3* | -2.2 | -22.3 | i | i | -70.6 | 32.1* | 21.4* | K7 EDANS ctr=>69.5
SMILES | KLK7 zymogen act | HGIII-sPLA2 inh | ADAM17 inh | PLC-gamma1 inh | PLCb3 inh | ADAM10 inh | proKLK7 act conf | EDANS-DABCYL int | others
CC(C)(C)C1CCc2[nH]nc(C(=O)O)c2C1 (stereo not given) | 0.2 | 0.5 | 6.0 | 14.6* | 10.1 | 4.5 | . | .
C[C@H]1C2CC(OC(=O)Nc3cccc(F)c3)C(C2)[C@H]2CCCCN21 (stereo not given in full) | -0.4 | 7.5 | -6.4 | -0.7 | 1.4 | -8.2 | . | .
Cc1cc(=O)oc2c3c(cc(OCC(=O)NCCCn4ccnc4)c12)OC(C)(C)CC3 | 28.9* | -9.3 | i | i | i | i | 7.9 | -8.0
COC(=O)[C@@]12C[C@@H](CC(=O)NCc3ccc(OC)c(OC)c3)C(=O)N(CCc3ccc(OC)c(OC)c3)C1=CCC(C)(C)C2 | 0.2 | -9.1 | 0.4 | -2.7 | -4.9 | -14.9 | . | .
Cc1ccc(S(=O)(=O)N2CCN(C(=O)COC(=O)CNC(=O)c3ccccc3)CC2)c(C)c1 | -0.2 | -0.6 | 3.0 | -0.1 | -3.4 | -6.0 | . | .
COc1ccc(CSc2nc(O)cc(=O)n2CC(C)C)cc1F | -0.2 | -1.5 | -0.7 | -1.3 | -6.2 | 6.2 | . | .
CCCCCCCCNS(=O)(=O)CC1NCc2cc(F)ccc21 (stereo not given) | -0.2 | -3.9 | 0.0 | -8.6 | -9.6 | 1.4 | . | .
CCC(CC)COC(=O)C1=C(C)NC(=O)NC1c1cc(OC)ccc1OC (stereo not given) | 52.2* | -6.5 | -2.7 | -1.5 | -5.8 | -1.3 | 1.4 | 1.9
CCCn1c(-c2ccc[nH]c2=O)nc2cc(C)c(C)cc21 | 18.4* | 6.9 | -436.4 | i | i | i | 38.1* | 40.5*
CCc1ccc(/C=C2\Oc3c(ccc(O)c3CN3CCN(CCO)CC3)C2=O)cc1 | 28.4* | -22.9 | -38.9 | i | i | -86.7 | 1.5 | 6.5*
S=C(Nc1ccccc1Cl)N1CCN(c2ccccn2)CC1 | -0.8 | 15.2 | 5.0 | 1.4 | -6.8 | -5.2 | . | .
COc1cc2c(cc1OC)C1CCN3C(=O)CCC3N1CC2 (stereo not given) | 20.0* | 5.7 | -38.6 | -230.5 | -263.6 | -164.1 | 24.3* | 18.7* | K7 EDANS ctr=i
